A number with no mark means an inactive call. Inconclusive results are not listed. Calls of active or inactive are those of the source. Unless noted, calls follow the shape of the dose curve; as a rule, active = well fitted curve in the direction sought with a large enough effect in the repeat runs; inconclusive = weak or mixed curves; inactive = no such curve, though single readings can be large; an effect the other way counts as inactive or inconclusive.

Results on 8 compounds are retold here after PubChem BioAssay (Tox21).

Experiment [1] is described as follows: qHTS RealTime-Glo MT Cell Viability Assay in HEK293 cells - 0 hour (AID 1224880). Also: top concentration of the series differs between compounds; nearly all actives have a fitted effect of over 45% in size. The method, boiled down: (§1)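 Viable HEK293 cells reduce a cell-permeant prosubstrate; the product diffuses out and is consumed by NanoLuc in the medium to give light. Compounds went in after a 5 h incubation and plates were read over the treatment course.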
Experiment [2] is described as follows: A CellTox Green Cytotoxicity Assay to monitor cytotoxicity in HEK293 cells - 32 hour (AID 1224881). Also: nearly all actives have a fitted effect of over 40% in size. An outline of the steps:
(§2)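 Fluorescence intensity, read at 0, 8, 16, 24, 32 and 40 h of compound treatment, reflected dye binding to DNA of dead HEK293 cells; compounds (23 nL, DMSO) were added 5 h after plating cells with reagent.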

A short description of experiment [3]: A CellTox Green Cytotoxicity Assay to monitor cytotoxicity in HepG2 cells - 0 hour (AID 1224882). Also: nearly all actives have a fitted effect of over 35% in size. The method, boiled down: (§3)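 Using 1536-well format, dye-containing HepG2 suspension was seeded, allowed 5 h at 37 C/5% CO2, dosed by pintool with compounds, positive and negative controls, and imaged for fluorescence across 40 h.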
The nature of experiment [4]: A CellTox Green Cytotoxicity Assay to monitor cytotoxicity in HepG2 cells - 32 hour (AID 1224883). Also: nearly all actives have a fitted effect of over 50% in size. The method, boiled down: as §3
Experiment [5] in a line: A CellTox Green Cytotoxicity Assay to monitor cytotoxicity in HEK293 cells - 8 hour (AID 1224884). Also: nearly all actives have a fitted effect of over 35% in size. An outline of the steps: as §2
Experiment [6] is described as follows: qHTS RealTime-Glo MT Cell Viability Assay in HepG2 cells - 16 hour (AID 1224885). Also: nearly all actives have a fitted effect of over 50% in size. An outline of the steps:
(§4)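 qHTS, HepG2, 600 cells/well, RealTime-Glo (NanoLuc + prosubstrate) added with cells; 5 h preincubation; DMSO compound addition; 37 C; luminescence at 0/8/16/24/32/40 h.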

Experiment [7] can be described thus: qHTS RealTime-Glo MT Cell Viability Assay in HEK293 cells - 24 hour (AID 1224886). Also: nearly all actives have a fitted effect of over 50% in size. Also: potency is read from the fitted curve at half-maximal effect. As to activity change, negative = cytotoxicity: top concentration of the series differs between compounds. The method, boiled down:
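Assay medium contained NanoLuc luciferase plus cell-permeant prosubstrate, added with HEK293 cells at 600 cells/well. After 5 h at 37 C/5% CO2 compounds were added; plates stayed at 37 C for 40 h with serial luminescence reads.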

Experiment [8] can be described thus: qHTS RealTime-Glo MT Cell Viability Assay in HEK293 cells - 8 hour (AID 1224887). Also: top concentration of the series differs between compounds; nearly all actives have a fitted effect of over 50% in size. The method, boiled down: as §1
Background: Quantitative high-throughput screening tests each substance at several concentrations.

A short description of experiment [9]: A CellTox Green Cytotoxicity Assay to monitor cytotoxicity in HEK293 cells - 16 hour (AID 1224888). Also: nearly all actives have a fitted effect of over 35% in size. The method, boiled down:
as §2

Experiment [10] in a line: qHTS RealTime-Glo MT Cell Viability Assay in HepG2 cells - 0 hour (AID 1224889). Also: nearly all actives have a fitted effect of over 50% in size. An outline of the steps:
as §4

Experiment [11] is described as follows: A CellTox Green Cytotoxicity Assay to monitor cytotoxicity in HepG2 cells - 8 hour (AID 1224890). Also: nearly all actives have a fitted effect of over 45% in size. An outline of the steps: as §3
Experiment [12] can be described thus: qHTS assay to identify small molecule antagonists of the estrogen receptor alpha (ER-alpha) signaling pathway using the BG1 cell line in the presence of 0.1 nM 17-beta-estradiol - cell viability counter screen (AID 1259241). Also: nearly all actives have a fitted effect of over 40% in size. The method, boiled down:
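Measures cytotoxicity alongside the ER-alpha antagonist readout: VM7Luc4E2 cells, charcoal-stripped serum, 0.1 nM 17beta-estradiol final, 22 hr compound incubation at 37C, CellTiter-Fluor fluorescence.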

Experiment [13] is described as follows: qHTS assay to identify small molecule antagonists of the androgen receptor (AR) signaling pathway using the MDA cell line in the presence of 0.5 nM R1881 - cell viability counter screen (AID 1259242). Also: nearly all actives have a fitted effect of over 45% in size. The method, boiled down:
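Viability of MDA-kb2 cells was multiplexed with the luciferase AR readout; after 16 hr with compounds and R1881 at 0.5 nM final, CellTiter-Fluor fluorescence was recorded.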

Experiment [14] can be described thus: qHTS assay to identify small molecule phospholipidosis (PLD) inducers (AID 1259344; active = well fitted curve in the direction sought with a large enough effect; an effect the other way counts as inactive or inconclusive). An outline of the steps:
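HepG2 cells, 900/well, treated with compound plus LipidTOX Red for 24 h at 37 C; amiodarone positive and DMSO negative controls. Fixed with paraformaldehyde/Hoechst, then high-content imaging scored LipidTOX pit count and integrated intensity per well and per cell.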

Experiment [15] is described as follows: qHTS assay to identify small molecule HDAC inhibitors (AID 1259364).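 Also: wild-type HCT-116 cells with endogenous class I/II HDAC activity; top concentration of the series differs between compounds; nearly all actives have a fitted effect of over 45% in size.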 The method, boiled down: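 Read-out: luminescence of HDAC-Glo I/II reagent, 30 min RT, reflecting class I/II deacetylase activity in whole HCT-116 cells pre-exposed 2 h to DMSO-dissolved compounds.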
A short description of experiment [16]: qHTS assay to identify small molecule HDAC inhibitors - cell viability counter screen (AID 1259365). The method, boiled down: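 Following a 2hr exposure of overnight-plated wild-type HCT-116 cells to DMSO-delivered compounds, CellTiter-Glo was added and luminescence recorded after 30min at room temperature.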
Experiment [17] in a line: qHTS assay to identify small molecule agonists of the sonic hedgehog signaling (Shh) pathway - cell viability counter screen (AID 1259366). Also: nearly all actives have a fitted effect of over 50% in size. The method, boiled down: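 After a 4hr attachment at 37C, NIH/3T3 cells bearing an integrated Gli1-driven luciferase reporter were dosed with compounds. Treatment lasted 24hr, with the final hour including CellTiter-Fluor for a fluorescence viability measurement.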

Experiment [18] in a line: qHTS assay to identify small molecule antagonists of the sonic hedgehog signaling (Shh) pathway - cell viability counter screen (AID 1259367). Also: nearly all actives have a fitted effect of over 55% in size. An outline of the steps: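 NIH/3T3-derived Gli1-Luc reporter cells, 2,000/well, plated 4 hr before compound addition, then stimulated with conditioned medium for 24 hr at 37C. Viability measured in the same wells by CellTiter-Fluor fluorescence, reagent added at 23 hr for 1 hr.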

For experiment [19], the target named is Estrogen receptor (Homo sapiens) (UniProt P03372). Nature of the experiment: qHTS assay to identify small molecule antagonists of the estrogen receptor alpha (ER-alpha) signaling pathway using the BG1 cell line in the presence of 0.1 nM 17-beta-estradiol (AID 1259244). Also: nearly all actives have a fitted effect of over 50% in size. An outline of the steps: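 Estradiol at 0.1 nM (final) stimulates the endogenous ER-alpha of VM7Luc4E2 cells carrying an ERE-driven luciferase; compounds are co-incubated 22 h at 37C and luciferase output quantified by luminescence.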
% is scaled to controls: 0 for no effect and ±100 for the full control effect.

Chain of Estrogen receptor (Homo sapiens) (P03372 whole entry, looked up): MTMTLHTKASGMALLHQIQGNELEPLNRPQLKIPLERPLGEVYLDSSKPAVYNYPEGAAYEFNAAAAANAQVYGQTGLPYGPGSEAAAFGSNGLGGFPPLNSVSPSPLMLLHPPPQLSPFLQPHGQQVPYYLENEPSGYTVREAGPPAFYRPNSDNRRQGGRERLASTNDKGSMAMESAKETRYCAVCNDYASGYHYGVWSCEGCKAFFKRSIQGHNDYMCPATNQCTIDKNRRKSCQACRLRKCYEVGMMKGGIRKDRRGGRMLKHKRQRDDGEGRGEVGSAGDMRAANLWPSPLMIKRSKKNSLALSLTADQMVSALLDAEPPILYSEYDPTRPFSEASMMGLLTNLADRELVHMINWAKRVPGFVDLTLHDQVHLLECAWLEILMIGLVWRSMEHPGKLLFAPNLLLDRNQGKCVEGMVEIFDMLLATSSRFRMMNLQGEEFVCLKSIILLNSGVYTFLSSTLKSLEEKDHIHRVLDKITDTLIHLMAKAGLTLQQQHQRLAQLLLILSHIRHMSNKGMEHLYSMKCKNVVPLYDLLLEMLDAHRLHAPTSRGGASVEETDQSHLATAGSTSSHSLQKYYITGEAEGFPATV

Turning to `Cc1ccc(S(=O)(=O)NC(=O)NC2CCCC2)cc1`, the Potency entry in experiment [1], in [2], in experiment [3], in experiment [4], in experiment [5] and in experiment [7] was “inactive” throughout. Further, the Potency result in [8], in experiment [9], in experiment [10], in experiment [11], in experiment [12] and in [13] was “inactive” each time. Besides, the Potency result in [14], in [15], in experiment [17] and in experiment [18] was “inactive” in each case. In addition, the outcome in [6] and in experiment [16] was inactive.

`Cc1cccc(C)c1NC(=O)CN1CCCC1`: the Potency entry in experiment [1], in [2], in experiment [3], in [4], in experiment [5] and in [7] was “inactive” throughout. Also, the Potency entry in [8], in [9], in experiment [10], in [11], in experiment [12] and in experiment [13] was “inactive” in each case. Moreover, the Potency result in experiment [14], in experiment [15] and in experiment [18] was “inactive” in each case. For the same compound, the outcome in [6] and in experiment [16] was inactive.

As to `CCc1cnc(C(=O)O)c(C(=O)O)c1`, the Potency entry in [1], in [2], in experiment [3], in experiment [4], in experiment [5] and in experiment [7] was “inactive” in each case. Also, the Potency result in [8], in experiment [9], in experiment [10], in [11], in [12] and in [13] was “inactive” in each case. Further, the Potency result in [19], in [15] and in experiment [18] was “inactive” each time. In [6], the call was inactive.

As for `COC=O`, the activity change, negative = cytotoxicity is -6.16% [at 6.97 µM] in experiment [1]; 14.1% [at 6.97 µM] in experiment [7]; 3.22% [at 6.97 µM] in [8]; -11.5% [at 6.97 µM] in experiment [10]; 7.16% [at 8.39 µM] in experiment [12]. Moreover, the cytotoxicity increase was -12.1% [at 6.97 µM] in [2], -4.32% [at 6.97 µM] in experiment [4], -11.8% [at 6.97 µM] in [5] and -0.393% [at 6.97 µM] in experiment [11]. In [3], the cytotoxicity was 0.137% [at 6.97 µM]. Further, the activity change, negative = cytotoxic in [6] was 5.42% [at 6.97 µM]. Also, in experiment [9], the activity change is -10.1% [at 6.97 µM, hits give high values]. In addition, the viability change, negative = cytotoxic in experiment [13] is 2.17% [at 8.39 µM]; in experiment [17], 14% [at 8.39 µM]; in experiment [18], 5.98% [at 8.39 µM]. Further, the activity change, negative = inhibition in experiment [19] was -1.73% [at 8.39 µM]; in experiment [15] it was 0.883% [at 8.39 µM].

As for `CCC(C)CCCC(C)(C)O` (stereo unspecified), the Potency result in experiment [1], in experiment [2], in [3], in [4], in [5] and in experiment [7] was “inactive” in each case. In addition, the Potency result in experiment [8], in [9], in experiment [10], in experiment [11], in experiment [12] and in experiment [13] was “inactive” throughout. Also, the Potency entry in [15] was “inactive”. For the same compound, the outcome in [6] and in experiment [16] was inactive.

Consider `CCOc1ccccc1O`, for which the Potency entry in [1], in experiment [2], in experiment [3], in [4], in [5] and in [8] was “inactive” each time. Also, the Potency entry in experiment [9], in experiment [10], in [11], in experiment [12], in [13] and in experiment [15] was “inactive” in each case. Besides, the Potency entry in experiment [17] was “inactive”. The compound was called inactive in experiment [6]. The Potency in [7] was 19.5 µM (active).

For `[O-][n+]1ccc(Cl)cc1`, the Potency entry in [1], in experiment [2], in experiment [3], in [4], in experiment [5] and in [7] was “inactive” each time. Besides, the Potency result in experiment [8], in experiment [9], in experiment [10], in experiment [11], in experiment [12] and in experiment [13] was “inactive” in each case. The Potency entry in experiment [15] and in experiment [17] was “inactive” throughout. In addition, the compound was called inactive in experiment [6] and in experiment [16].

`FC1(F)C(F)(F)C(F)(F)C2(F)C(F)(C1(F)F)C(F)(F)C(F)(F)C1(F)C(F)(F)C(F)(F)C(F)(F)C(F)(F)C12F` (stereo unspecified): the Potency result in experiment [1], in experiment [2], in experiment [3], in [4], in [5] and in [7] was “inactive” each time. Besides, the Potency entry in [8], in experiment [9], in [10], in experiment [11], in [12] and in experiment [13] was “inactive” each time. Also, the Potency result in experiment [15], in experiment [17] and in experiment [18] was “inactive” each time. Further, the compound was called inactive in experiment [6] and in experiment [16].
